Assay results: paper PMC7862700, “An all-to-all approach to the identification of sequence-specific readers for epigenetic DNA modifications on cytosine”

Tests used:
Test in all cases: DAPPL (digital affinity profiling via proximity ligation, sequencing); 10 mM Tris-HCl pH 7.5, 50 mM NaCl, 1 mM DTT, 4% glycerol, room temperature, 30 min; GST-TFs on glutathione beads, 16-mer random dsDNA library, 0.1% formaldehyde crosslink after washing; high values mean tight binding
FLI1 = target: T1, FLI1 (Homo sapiens, UniProt Q01543 1-452); conditions: protein: recombinant; tags: N-terminal GST; dsDNA, one strand shown
T1 sequence: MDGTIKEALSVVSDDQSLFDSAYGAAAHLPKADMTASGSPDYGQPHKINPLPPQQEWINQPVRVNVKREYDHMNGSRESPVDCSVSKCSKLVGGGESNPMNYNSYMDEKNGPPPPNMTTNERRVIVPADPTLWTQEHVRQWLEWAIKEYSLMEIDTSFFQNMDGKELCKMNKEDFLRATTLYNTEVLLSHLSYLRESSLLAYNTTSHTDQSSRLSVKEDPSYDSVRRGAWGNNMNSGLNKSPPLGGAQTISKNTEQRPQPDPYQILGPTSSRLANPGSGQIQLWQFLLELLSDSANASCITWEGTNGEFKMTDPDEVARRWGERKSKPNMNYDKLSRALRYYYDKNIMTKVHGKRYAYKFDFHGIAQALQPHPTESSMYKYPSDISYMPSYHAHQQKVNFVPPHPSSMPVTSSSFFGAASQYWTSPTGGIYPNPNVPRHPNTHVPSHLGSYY
Outline: (§1)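 Sequencing on an Illumina NextSeq500 followed washing, crosslinking with 0.1% formaldehyde, proximity ligation (BsaI/T4 ligase, 1 h, 37 °C) and PCR amplification of pools that had been incubated for 30 min at room temperature with 200 nmole of a random double-stranded 16-mer DNA library in Tris/NaCl/DTT/glycerol buffer. Each pool held DNA-barcoded human transcription factors, expressed in yeast as GST fusions and captured on glutathione beads, plus a tag-only sample. Binding signal is a hexamer's read frequency for a factor divided by its frequency in the tag-only sample.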

SPI1 = SPI1 (Homo sapiens, UniProt P17947 1-270); conditions: protein: recombinant; tags: N-terminal GST; dsDNA, one strand shown
Outline: as §1

HSF1 = HSF1 (Homo sapiens, UniProt Q00613 1-529); conditions: protein: recombinant; tags: N-terminal GST; chain copies: 3; dsDNA, one strand shown
Sequence of HSF1 (Q00613 whole entry): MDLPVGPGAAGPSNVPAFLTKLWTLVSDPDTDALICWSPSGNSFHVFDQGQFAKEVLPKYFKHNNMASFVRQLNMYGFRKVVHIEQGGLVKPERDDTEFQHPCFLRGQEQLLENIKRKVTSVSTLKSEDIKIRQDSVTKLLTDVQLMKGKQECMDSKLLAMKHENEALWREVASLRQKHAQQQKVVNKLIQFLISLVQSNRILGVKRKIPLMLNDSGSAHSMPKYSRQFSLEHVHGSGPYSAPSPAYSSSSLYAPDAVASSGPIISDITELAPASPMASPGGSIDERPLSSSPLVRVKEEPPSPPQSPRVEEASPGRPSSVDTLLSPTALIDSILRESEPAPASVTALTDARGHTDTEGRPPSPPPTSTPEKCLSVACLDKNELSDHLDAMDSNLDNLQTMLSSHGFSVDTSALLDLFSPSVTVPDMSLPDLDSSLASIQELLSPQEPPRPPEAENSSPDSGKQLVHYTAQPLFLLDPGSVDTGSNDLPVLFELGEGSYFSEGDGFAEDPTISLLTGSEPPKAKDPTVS
Outline: as §1

ETV2 = target: T2, ETV2 (Homo sapiens, UniProt O00321 1-342); conditions: protein: recombinant; tags: N-terminal GST; dsDNA, one strand shown
T2 sequence: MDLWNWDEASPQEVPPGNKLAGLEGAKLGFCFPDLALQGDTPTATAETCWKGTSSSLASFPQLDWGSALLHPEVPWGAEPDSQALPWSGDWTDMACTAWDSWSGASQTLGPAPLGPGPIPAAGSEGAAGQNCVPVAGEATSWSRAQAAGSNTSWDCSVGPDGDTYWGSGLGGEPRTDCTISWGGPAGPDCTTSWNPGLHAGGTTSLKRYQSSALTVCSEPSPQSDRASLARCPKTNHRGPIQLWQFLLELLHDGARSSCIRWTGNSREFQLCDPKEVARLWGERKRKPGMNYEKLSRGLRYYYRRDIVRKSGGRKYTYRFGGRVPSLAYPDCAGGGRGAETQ
Outline: as §1

CRX = CRX (Homo sapiens, UniProt O43186 1-299); conditions: protein: recombinant; tags: N-terminal GST; dsDNA, one strand shown
Sequence of CRX (O43186 whole entry): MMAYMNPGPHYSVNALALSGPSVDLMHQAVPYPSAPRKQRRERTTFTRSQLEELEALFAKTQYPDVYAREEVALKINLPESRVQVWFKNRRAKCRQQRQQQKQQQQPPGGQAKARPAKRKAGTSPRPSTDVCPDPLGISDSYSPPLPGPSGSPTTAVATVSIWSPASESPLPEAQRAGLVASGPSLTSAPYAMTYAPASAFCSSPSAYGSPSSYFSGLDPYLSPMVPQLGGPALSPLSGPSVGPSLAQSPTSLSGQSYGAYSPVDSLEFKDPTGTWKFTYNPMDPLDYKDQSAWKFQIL
Outline: as §1

FEV = target: T3, FEV (Homo sapiens, UniProt Q99581 1-238); conditions: protein: recombinant; tags: N-terminal GST; dsDNA, one strand shown
T3 sequence: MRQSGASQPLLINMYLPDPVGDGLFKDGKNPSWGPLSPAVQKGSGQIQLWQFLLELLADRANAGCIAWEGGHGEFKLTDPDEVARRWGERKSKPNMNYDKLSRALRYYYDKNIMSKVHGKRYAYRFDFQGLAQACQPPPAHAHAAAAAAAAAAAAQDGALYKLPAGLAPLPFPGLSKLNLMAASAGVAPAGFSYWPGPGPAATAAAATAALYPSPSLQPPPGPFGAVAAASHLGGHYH
Outline: as §1

ELF5 = target: T4, ELF5 (Homo sapiens, UniProt Q9UKW6-2 1-255); conditions: protein: recombinant; tags: N-terminal GST; dsDNA, one strand shown
T4 sequence: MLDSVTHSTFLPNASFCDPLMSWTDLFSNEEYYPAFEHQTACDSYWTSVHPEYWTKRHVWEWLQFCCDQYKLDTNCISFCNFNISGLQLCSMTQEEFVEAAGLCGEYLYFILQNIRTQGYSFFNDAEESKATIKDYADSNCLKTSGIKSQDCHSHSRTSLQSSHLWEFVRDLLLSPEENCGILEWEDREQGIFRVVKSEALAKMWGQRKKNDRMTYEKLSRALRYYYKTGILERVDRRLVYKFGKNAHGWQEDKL
Outline: as §1

Sequence | binding signal (FLI1) | binding signal (SPI1) | binding signal (HSF1) | binding signal (ETV2) | binding signal (CRX) | binding signal (FEV) | binding signal (ELF5)
TGATAG | 1.14 fold enrichment (6-mer frequency, TF over GST control) | 1.01 fold enrichment (6-mer frequency, TF over GST control) | 1.02 fold enrichment (6-mer frequency, TF over GST control) | 1.09 fold enrichment (6-mer frequency, TF over GST control) | 1.01 fold enrichment (6-mer frequency, TF over GST control) | – | –
TAAAGG | 1.04 fold enrichment (6-mer frequency, TF over GST control) | 1.03 fold enrichment (6-mer frequency, TF over GST control) | 1.15 fold enrichment (6-mer frequency, TF over GST control) | – | 1.56 fold enrichment (6-mer frequency, TF over GST control) | 1.02 fold enrichment (6-mer frequency, TF over GST control) | 1.1 fold enrichment (6-mer frequency, TF over GST control)
CATGCG | 1.01 fold enrichment (6-mer frequency, TF over GST control) | – | 1.07 fold enrichment (6-mer frequency, TF over GST control) | 1 fold enrichment (6-mer frequency, TF over GST control) | – | – | –
TGATTA | 1.07 fold enrichment (6-mer frequency, TF over GST control) | – | 1.58 fold enrichment (6-mer frequency, TF over GST control) | 1.07 fold enrichment (6-mer frequency, TF over GST control) | 2.23 fold enrichment (6-mer frequency, TF over GST control) | – | 1.03 fold enrichment (6-mer frequency, TF over GST control)
CGTTTA | 1.08 fold enrichment (6-mer frequency, TF over GST control) | 1.06 fold enrichment (6-mer frequency, TF over GST control) | 1.06 fold enrichment (6-mer frequency, TF over GST control) | 1.03 fold enrichment (6-mer frequency, TF over GST control) | 1.19 fold enrichment (6-mer frequency, TF over GST control) | 1.09 fold enrichment (6-mer frequency, TF over GST control) | 1.07 fold enrichment (6-mer frequency, TF over GST control)
AGATCT | 1.06 fold enrichment (6-mer frequency, TF over GST control) | – | 1.47 fold enrichment (6-mer frequency, TF over GST control) | 1.11 fold enrichment (6-mer frequency, TF over GST control) | 1.33 fold enrichment (6-mer frequency, TF over GST control) | – | –
AGTCTC | 1.04 fold enrichment (6-mer frequency, TF over GST control) | 1.07 fold enrichment (6-mer frequency, TF over GST control) | 1 fold enrichment (6-mer frequency, TF over GST control) | – | – | – | –
TGAATC | 1.03 fold enrichment (6-mer frequency, TF over GST control) | 1.11 fold enrichment (6-mer frequency, TF over GST control) | 1.03 fold enrichment (6-mer frequency, TF over GST control) | – | 1.08 fold enrichment (6-mer frequency, TF over GST control) | – | –
TGGATA | 1.08 fold enrichment (6-mer frequency, TF over GST control) | – | 1.2 fold enrichment (6-mer frequency, TF over GST control) | 1.02 fold enrichment (6-mer frequency, TF over GST control) | 1.34 fold enrichment (6-mer frequency, TF over GST control) | 1.03 fold enrichment (6-mer frequency, TF over GST control) | 1.04 fold enrichment (6-mer frequency, TF over GST control)
GCTAGT | 1.1 fold enrichment (6-mer frequency, TF over GST control) | 1.13 fold enrichment (6-mer frequency, TF over GST control) | 1.12 fold enrichment (6-mer frequency, TF over GST control) | 1.07 fold enrichment (6-mer frequency, TF over GST control) | – | 1.03 fold enrichment (6-mer frequency, TF over GST control) | –
TAAGGG | 1.01 fold enrichment (6-mer frequency, TF over GST control) | – | 1.12 fold enrichment (6-mer frequency, TF over GST control) | – | 1.49 fold enrichment (6-mer frequency, TF over GST control) | 1 fold enrichment (6-mer frequency, TF over GST control) | 1.06 fold enrichment (6-mer frequency, TF over GST control)
CGCAAC | 1.04 fold enrichment (6-mer frequency, TF over GST control) | – | – | – | – | 1.07 fold enrichment (6-mer frequency, TF over GST control) | 1.01 fold enrichment (6-mer frequency, TF over GST control)
GATTAA | 1.01 fold enrichment (6-mer frequency, TF over GST control) | – | 2.83 fold enrichment (6-mer frequency, TF over GST control) | 1.11 fold enrichment (6-mer frequency, TF over GST control) | 4.96 fold enrichment (6-mer frequency, TF over GST control) | 1.02 fold enrichment (6-mer frequency, TF over GST control) | –
GATCCA | 1.01 fold enrichment (6-mer frequency, TF over GST control) | – | 1.21 fold enrichment (6-mer frequency, TF over GST control) | – | 1.23 fold enrichment (6-mer frequency, TF over GST control) | 1.07 fold enrichment (6-mer frequency, TF over GST control) | 1.03 fold enrichment (6-mer frequency, TF over GST control)
GTCACG | 1.09 fold enrichment (6-mer frequency, TF over GST control) | 1.05 fold enrichment (6-mer frequency, TF over GST control) | – | – | – | – | –
GCTGCA | 1.09 fold enrichment (6-mer frequency, TF over GST control) | 1 fold enrichment (6-mer frequency, TF over GST control) | – | 1.01 fold enrichment (6-mer frequency, TF over GST control) | – | 1.01 fold enrichment (6-mer frequency, TF over GST control) | –
TTGGAT | 1.02 fold enrichment (6-mer frequency, TF over GST control) | – | 1.21 fold enrichment (6-mer frequency, TF over GST control) | – | 1.39 fold enrichment (6-mer frequency, TF over GST control) | 1 fold enrichment (6-mer frequency, TF over GST control) | –
TACAGC | 1.06 fold enrichment (6-mer frequency, TF over GST control) | – | – | 1.12 fold enrichment (6-mer frequency, TF over GST control) | 1.07 fold enrichment (6-mer frequency, TF over GST control) | 1.01 fold enrichment (6-mer frequency, TF over GST control) | 1.07 fold enrichment (6-mer frequency, TF over GST control)
CTCGGG | 1.06 fold enrichment (6-mer frequency, TF over GST control) | – | 1.04 fold enrichment (6-mer frequency, TF over GST control) | – | – | – | –
CGCGAT | 1.02 fold enrichment (6-mer frequency, TF over GST control) | 1.09 fold enrichment (6-mer frequency, TF over GST control) | 1.23 fold enrichment (6-mer frequency, TF over GST control) | 1.17 fold enrichment (6-mer frequency, TF over GST control) | 1.1 fold enrichment (6-mer frequency, TF over GST control) | – | 1.04 fold enrichment (6-mer frequency, TF over GST control)
GCACCT | 1.07 fold enrichment (6-mer frequency, TF over GST control) | 1.05 fold enrichment (6-mer frequency, TF over GST control) | – | 1.25 fold enrichment (6-mer frequency, TF over GST control) | – | 1.04 fold enrichment (6-mer frequency, TF over GST control) | –
